An excerpt weighted towards active compounds, which were near 3.2% of everything screened.
RE007 growth inh: less growth of the S. pombe RE007 Vpr strain. 360,000 compounds, 0.21% hits. S. pombe RE007 Vpr strain, BacTiter-Glo ATP luminescence, 24 h. Potency, µM (titrated, usually from 92.2 µM), without a hit: top-dose activity change, negative = less growth, most hits filed as inhibitors; active = well fitted falling curve with a large enough effect; inconclusive = small, poorly fitted or top-dose-only effect; inactive = no such curve, though single readings can be large or run the other way; also: nearly all actives have a fitted effect of over 50% in size
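Fission yeast strain RE007, carrying one chromosomally integrated HIV-1 vpr copy, was seeded at OD 0.01 in PMG+AL medium with 23 nL pinned compound. After 24 h at 30 °C and 99% humidity, viability was read by BacTiter-Glo luminescence.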
Sm TGR inh: S. mansoni TGR enzyme inhibition; 360,000 compounds, 3% hits; purified TGR, DTNB reduction, TNB absorbance 405 nm; Q962Y6; Potency, µM (series often up to 114 µM), for the others: at the highest dose activity change, negative = inhibition, most hits filed as inhibitors; AID 485364; also: nearly all actives have a fitted effect of over 60% in size
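Kinetic colorimetric format: TGR-catalysed, NADPH-driven DTNB reduction monitored via TNB absorbance. Enzyme dispensed at 20 nM; compound exposure 15 min at room temperature before reaction start.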
AmpC detergent: AmpC beta-lactamase inhibition with detergent present. Potency, µM (titrated, usually from 114 µM), without a hit: at the highest dose activity change, negative = inhibition, usual class: inhibitors. AmpC hydrolysis of nitrocefin, absorbance 480 nm, 0.01% Triton. 370,000 compounds, 0.041% hits;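 also: 0% = no-compound wells and -100% = no-enzyme wells; nearly all actives have a fitted effect of over 25% in size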
Target sequence (P00811 whole entry, looked up): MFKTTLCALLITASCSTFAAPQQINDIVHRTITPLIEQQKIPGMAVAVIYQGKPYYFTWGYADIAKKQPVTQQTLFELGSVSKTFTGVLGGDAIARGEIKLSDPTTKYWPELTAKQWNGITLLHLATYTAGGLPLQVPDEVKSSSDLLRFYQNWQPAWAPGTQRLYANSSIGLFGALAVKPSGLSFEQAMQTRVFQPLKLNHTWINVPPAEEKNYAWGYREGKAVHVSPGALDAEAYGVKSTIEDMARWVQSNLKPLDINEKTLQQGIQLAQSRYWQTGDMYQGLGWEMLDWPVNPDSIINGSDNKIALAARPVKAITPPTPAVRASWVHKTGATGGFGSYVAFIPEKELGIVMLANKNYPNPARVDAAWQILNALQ
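20 mM phosphate pH 7.0 + 0.01% (detergent screen) or 0.0001% Triton X-100; 5.3 nM AmpC reagent; cpd preinc 15 min RT; nitrocefin (800 uM stock) to start; A480 q20 s × 4 min; Activity was normalised to no-enzyme and no-compound control wells.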
AMA1 RON2 block: disrupts binding of P. falciparum AMA1 to RON2. AlphaScreen AMA1-biotinylated RON2 peptide binding. Potency, µM (doses to about 58.2 µM), for inactives: at the highest dose activity change, negative = inhibition, actives largely listed as inhibitors. 360,000 compounds, 0.2% hits. AID 720542;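 also: 0% = vehicle wells and -100% = peptide control; nearly all actives have a fitted effect of over 45% in size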
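AMA1 (3D7) with his tag at 25 nM final met compounds first, then biotinylated RON2 peptide at 25 nM; detection used donor plus acceptor beads, 10 µg/mL apiece, read by AlphaScreen after 30 min at room temperature.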
AmpC no deterg: inhibitors of E. coli AmpC beta-lactamase without detergent. P00811. 330,000 compounds, 0.52% hits. Potency, µM (top dose mostly 57.1 µM), for the others: at the highest dose activity change, negative = inhibition, most hits filed as inhibitors. AmpC nitrocefin hydrolysis, absorbance 480 nm, 0.0001% Triton;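 also: plate controls were no compound for no effect and no enzyme for full effect; nearly all actives have a fitted effect of over 20% in size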
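AmpC (5.3 nM in the dispensed reagent) in 20 mM phosphate pH 7.0 with 0.01% (detergent screen) or 0.0001% Triton X-100 was preincubated with compounds for 15 min at room temperature. Nitrocefin was then added from an 800 uM solution, and hydrolysis was followed at 480 nm.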
The depositor's hits bear a star; ? = inconclusive; . = no result given; [ ] = dose if it differs, or a comment. Unless noted, calls follow the shape of the dose curve; as a rule, active = well fitted curve in the direction sought with a large enough effect; inconclusive = small, poorly fitted or top-dose-only effect, or another doubt; inactive = no such curve, though single readings can be large; an effect the other way counts as inactive or inconclusive. Unless noted, % is scaled to controls: 0 for no effect and ±100 for the full control effect; potency is read from the fitted curve at half-maximal effect.

SMILES	RE007 growth inh	Sm TGR inh	AmpC detergent	AMA1 RON2 block	AmpC no deterg
COc1ccc(NC(=S)NC(=O)/C=C/c2ccco2)c(OC)c1	-4.3%	?	?	16.8%	-34.1%
O=C(CCS(=O)(=O)c1ccc(Br)cc1)Nc1ccc(Cl)c(C(F)(F)F)c1	.	-17.4%	4.1%	.	.
COc1cc(/C=N/Nc2cccc(C)c2)ccc1OC(=O)c1cccs1	137.9%	-28.8%	-15.9%	-9.0%	-48.4%
O=C(C=Cc1ccccc1O)c1ccccc1O	35.5µM*	.	.	-14.8%	.
Cc1ccc2c(c1)CCCN2N=O	7.3%	-7.5%	-1.5%	-7.1%	-16.0%
CCN(C(=O)CCS(=O)(=O)c1cc2[nH]c(=O)c(=O)[nH]c2cc1C)c1ccccc1	.	-1.0%	4.5%	.	.
Cc1ccc(-c2ccc(CCC(=O)O)n2C(C)C)cc1	1.5%	25.1µM*	-10.8%	-9.1%	-9.8%
O=C1C2C3C=CC(C3=C3CCCCC3)C2C(=O)N1c1ccccc1 (stereo not given)	35.5µM*	15.8µM*	-1.7%	2.2%	-14.6%
CC[C@@]1(c2ccccc2OC)C(=O)N(C(=O)OC)N1C(=O)OC	-12.0%	25.1µM*	?	0.5%	-2.7%
Cc1cc(C)nc(N/N=C/c2ccccc2OCc2ccccc2)n1	-10.5%	-9.2%	-4.8%	37.7%	-49.5%
CC1CCc2c(sc3nc(-c4cc5ccccc5oc4=O)nc(Cl)c23)C1 (stereo not given)	.	-5.9%	-7.2%	.	.
O=C(O)CN1C(=O)/C(=C\C(Br)=C\c2ccccc2)SC1=S	7.3%	20µM*	1.5%	-2.4%	-36.1%
O=C1/C(=C/c2ccccc2)CCC1C1CCCC1 (stereo not given)	-5.8%	5.8%	-13.5%	-21.7%	-12.2%
COc1ccc(NS(=O)(=O)c2ccc3c(c2)[C@H]2C=CC[C@H]2[C@@H](c2ccc(C(=O)O)cc2)N3)cc1	-12.4%	?	?	?	-41.1%
C=Cc1ccc(Cn2c(C(=O)O)c(CNCCc3ccco3)c3ccc(C)cc32)cc1	.	22.4µM*	-5.1%	.	.
C#CCCc1ccccc1/C=[N+](/C)[O-]	-14.4%	11.2µM*	-0.4%	-2.2%	-15.5%
CSc1cccc(NC(=O)c2cc3c(COC(C)=O)cnc(C)c3oc2=O)c1	.	0.4%	14.1%	.	.
Cc1cnc(C(=O)Nc2ccccc2F)cn1	-16.3%	0.0%	-9.3%	17.8%	0.0%
Cn1c(=O)cc(OCCCC(=O)NCc2ccco2)c2ccccc21	11.2%	39.8µM*	-6.8%	-1.4%	1.3%
COc1cccc2c(=O)n(CC(=O)N3CCCc4ccccc43)ccc12	5.4%	-29.6%	?	-2.9%	1.4%
Fc1ccc(CSc2nncn3c2cc2occc23)c(Cl)c1	.	-2.2%	?	.	.
CC(=O)c1cc(NC(=O)c2cccc(C(F)(F)F)c2)c(=O)oc1C	6.4%	35.5µM*	1.8%	28.4%	-27.8%
O=C1CC(N2CCC(c3nc4ccccc4[nH]3)CC2)C(=O)N1c1ccccc1F (stereo not given)	35.5µM*	31.6µM*	0.0%	-16.6%	-14.7%[2.29 µM]
Cc1cccc(NC2=C(Cl)C(=O)OC2OC(C)C)c1 (stereo not given)	4.7%	-0.6%	6.5%	9.2%	-16.6%
Cc1cc(C)nc(N/N=C/c2ccccc2OCc2ccc(Br)cc2)n1	0.3%	-8.8%	-12.4%	12.3%	17.8µM*
SMILES	RE007 growth inh	Sm TGR inh	AmpC detergent	AMA1 RON2 block	AmpC no deterg
COc1ccc(Nc2c(-c3ccc(C)o3)nc3cc(C)ccn23)cc1	.	-23.1%	14.6%	.	.
COc1ccc(OC)c(NC(=O)c2c(NCc3sccc3C)sc3c2CCCCC3)c1	.	20µM*	5.0%	.	.
COCCCn1c(SCC(=O)n2c(C)c(C)c3ccccc32)nnc1-c1ccoc1C	-6.9%	44.7µM*	6.2%	-10.8%	51.6%
COc1ccccc1NCc1cccn1-c1nnc(N2CCOCC2)s1	.	-7.6%	-0.6%	.	.
O=C(NC1CCCCCC1)c1ccc(Br)o1	-5.2%	1.4%	-12.7%	-7.7%	205.1%
O=C(O)CCCNC(=O)/C=C/c1ccco1	5.8%	4.47µM*	-6.1%	8.7%	-14.3%
Cc1ccc(-n2ncc3c(N4CCCCCC4)ncnc32)cc1C	.	4.6%	1.5%	.	.
O=C(COC(=O)/C=C/c1ccc(F)cc1)NCc1ccc2c(c1)OCO2	2.2%	.	.	-3.8%	-8.4%
O=C(Cc1coc2cc3c(cc12)CCC3)OCc1cc(=O)n2c(n1)sc1ccccc12	-3.2%	-14.0%	-1.3%	-19.2%	31.6µM*
O=C(Nc1cc(-c2nc3ccccc3s2)ccc1Cl)c1cc2ccccc2o1	.	1.3%	10.2%	.	.
Cc1ccc(-n2ncc(C(=O)N3CCC(c4ccccc4)C3)c2C2CCN(C(=O)OC(C)(C)C)CC2)cc1 (stereo not given)	.	1.1%	21.6%	.	.
CCn1c(CNC(=O)c2ccco2)nnc1SCC(=O)c1ccc(F)cc1	-4.1%	4.9%	?	12.6%	-8.0%
CCOC(=O)N1CCN(C(=O)CCS(=O)(=O)c2ccc3c(c2)CC(C)N3C(=O)CC)CC1 (stereo not given)	0.0%	22.4µM*	-2.4%	0.0%	18.9%
COc1ccc(CNC(=O)c2oc3c(c2C)-c2nn(Cc4ccccc4Cl)cc2CC3)cc1	.	-8.4%	-2.2%	.	.
COc1ccc(-c2c(C)nn3c(C(F)(F)F)cc(-c4ccccc4)nc23)cc1OC	.	-8.8%	1.6%	.	.
C/C=C(\C)C(=O)Nc1cccc(C2=NOC3(C2)C[C@@H](C(N)=O)N(C(=O)/C(C)=C/C)C3)c1 (stereo not given in full)	-3.5%	49.9%	-4.8%	3.9%	15.7%
CC(=O)Nc1ccc(NC(=O)CSc2nc(N)c(NC(=O)c3ccccc3F)c(=O)[nH]2)cc1	-20.1%	89.1µM*	-13.0%	-9.2%	-10.4%
O=C(CSc1nnc(-c2ccc(O)cc2)n1Cc1ccco1)c1ccccc1	3.4%	44.7µM*	-7.0%	-5.7%	-30.0%
Cc1occc1-c1nnc(SCC(=O)c2ccc(F)cc2)n1Cc1ccco1	-4.4%	22.4µM*	0.0%	-26.1%	-18.9%
c1ccc(Nc2cccc(Nc3ccccc3)n2)cc1	?	2.82µM*	7.4%	-23.3%	-44.5%
O=S(=O)(NC1CCCCCCC1)OCC(Cl)(Cl)Cl	-7.8%	-23.6%	-6.3%	10.7%	-33.0%
Cc1ccc(-c2csc(=Nc3ccc(F)cc3)n2Cc2ccc3c(c2)OCO3)cc1C	.	-11.5%	0.9%	.	.
CCOc1cccc(/C(O)=C2/C(=O)C(=O)N(Cc3ccco3)C2c2ccncc2)c1 (stereo not given)	7.0%	?	-6.9%	3.2%	-23.5%
CCCCC(=O)NC(=S)NNC(=O)c1ccc(OC)cc1	?	1.4%	35.5µM*	108.8%	-51.4%

Screening results: PubChem, National Center for Advancing Translational Sciences (NCATS)
